Results on nine molecules are retold here after PubChem BioAssay (EPA / NIEHS).

Results filed as inconclusive are left out. Calls of active or inactive are those of the source. The calls were made as follows, unless noted: active = hit-call score of the fitted dose curve at least 0.9, where 1 is the maximum; inconclusive = response in the unintended direction; inactive = score below 0.9.

Read-out in test [1]: glucuronosyltransferase (UGT1A1), UGT1A1 (gene 54658)
As to the kind of experiment: CLD_UGT1A1_24hr: CellzDirect (CLD) Gene Expression Assay for glucuronosyltransferase (UGT1A1) at 24 hours (AID 2283696). Summed up: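 UGT1A1 transcript induction was measured by quantitative nuclease protection assay (chemiluminescence) in human hepatocyte cultures 24 h after daily fresh dosing, with 0.2% DMSO as vehicle and baseline.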

Read-out in test [2]: Cytochrome P450 3A4 (Homo sapiens) (UniProt P08684)
As to the kind of experiment: CLD_CYP3A4_48hr: CellzDirect (CLD) Gene Expression Assay for xenobiotic metabolism (CYP3A4) at 48 hours (AID 2283698). Put shortly: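 CYP3A4 induction read by qNPA chemiluminescence after 48 h, with fresh dosing solutions on consecutive days, in cultured human hepatocytes (two donors). Vehicle 0.2% DMSO as baseline; microscopy-based cytotoxicity annotated yes/no alongside data.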

Read-out in test [3]: Cytochrome P450 2B6 (Homo sapiens) (UniProt P20813)
As to the kind of experiment: CLD_CYP2B6_48hr: CellzDirect (CLD) Gene Expression Assay for xenobiotic metabolism (CYP2B6) at 48 hours (AID 2283699).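 Also: actives raise transcript level above DMSO so potency reflects induction.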 Summed up:
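CYP2B6 transcript induction, read by quantitative nuclease protection (S1 digestion, chemiluminescent detection) 48 h after dosing, is fitted upward against 0.2% DMSO. Cultured human liver primary cells, two donor preparations, received fresh chemical daily over multiple concentrations.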

Read-out in test [4]: xenobiotic metabolism (CYP1A2), CYP1A2 (gene 1544)
The experiment in a line: CLD_CYP1A2_48hr: CellzDirect (CLD) Gene Expression Assay for xenobiotic metabolism (CYP1A2) at 48 hours (AID 2283703). Put shortly:
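Cytotoxicity was flagged yes/no from morphology, while CYP1A2 transcript induction was detected by qNPA chemiluminescence after a 48-hour exposure. Human primary hepatocyte cultures from separate donors received fresh dosing solutions daily over two days, with 0.2% DMSO as vehicle and baseline.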

Read-out in test [5]: glucuronosyltransferase (UGT1A1), UGT1A1 (gene 54658)
The experiment in a line: CLD_UGT1A1_48hr: CellzDirect (CLD) Gene Expression Assay for glucuronosyltransferase (UGT1A1) at 48 hours (AID 2283709).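 Also: actives increase expression relative to DMSO so potency refers to induction.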 Summed up:
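Quantitative nuclease protection assay (chemiluminescent) for UGT1A1 mRNA at 48 h in human hepatocyte cultures from two donors, redosed daily with fresh solutions. Induction fitted relative to 0.2% DMSO; phase-contrast morphology annotated cytotoxicity.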

Read-out in test [6]: sulfotransferase (SULT2A), SULT2A1 (gene 6822)
The experiment in a line: CLD_SULT2A_48hr: CellzDirect (CLD) Gene Expression Assay for sulfotransferase (SULT2A) at 48 hours (AID 2283710).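 Also: hits raise SULT2A1 transcript above the 0.2% DMSO vehicle baseline.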 Put shortly:
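SULT2A1 transcript measured by qNPA chemiluminescence in human primary hepatocyte cultures after 48 h, with fresh dosing solutions on two consecutive days; gain-of-signal fitting against 0.2% DMSO vehicle; cytotoxicity annotated from phase-contrast morphology.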

Read-out in test [7]: HMG-CoA synthase (HMGCS2), HMGCS2 (gene 3158)
As to the kind of experiment: CLD_HMGCS2_48hr: CellzDirect (CLD) Gene Expression Assay for HMG-CoA synthase (HMGCS2) at 48 hours (AID 2283711). Summed up:
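mRNA induction read by qNPA chemiluminescence, 48 h after dosing. Cultured primary human liver cells (two donor preparations) received fresh compound daily over two days against 0.2% DMSO vehicle; morphology-based cytotoxicity noted alongside.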

Test [8] can be described thus: CEETOX_H295R_MTT_cell_viability: Viability Assessment in the CeeTox HT-H295R MTT Assay (AID 2283718; active = hit-call score of the fitted dose curve at least 0.9, where 1 is the maximum; inactive = score below 0.9;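 as to AC50: curve fitted both ways so AC50 may mark viability loss or gain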). Put shortly:
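Human H295R adrenal cells, prestimulated 48 h with 10 uM forskolin, were exposed 48 h to chemicals in 0.1% DMSO. Viability was measured in the same wells by MTT (0.5 mg/ml, 4 h, 37 C), absorbance 570/650 nm, as percent of controls.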

Test [9] can be described thus: CLD_ACTIN_48hr: CellzDirect (CLD) Gene Expression Assay for Baseline Control (Actin) at 48 hours (AID 2283702). Summed up:
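Background-control actin mRNA read by qNPA chemiluminescence at 48 h. Human hepatocyte cultures from two donors received fresh multi-concentration chemical doses daily for two days; 0.2% DMSO served as vehicle baseline.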

Read-out in test [10]: Broad substrate specificity ATP-binding cassette transporter ABCG2 (Homo sapiens) (UniProt Q9UNQ0)
The experiment in a line: CLD_ABCG2_48hr: CellzDirect (CLD) Gene Expression Assay for ABC Transporter (ABCG2) at 48 hours (AID 2283704). Summed up: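 ABCG2 transcript measured at 48 h by quantitative nuclease protection (chemiluminescent) and fitted for increase relative to 0.2% DMSO. Hepatocyte cultures from separate donors got fresh compound daily over two days; morphology annotated cytotoxicity.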

Read-out in test [11]: organic anion transporter (SLCO1B1), SLCO1B1 (gene 10599)
As to the kind of experiment: CLD_SLCO1B1_48hr: CellzDirect (CLD) Gene Expression Assay for organic anion transporter (SLCO1B1) at 48 hours (AID 2283707). Put shortly:
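SLCO1B1 transcript quantified by qNPA with chemiluminescent readout after 48 h of once-daily chemical exposure. Cultured human primary hepatocytes came from two donors, with 0.2% DMSO vehicle; positive-direction fitting against DMSO, cytotoxicity flagged by morphology.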

Read-out in test [12]: alkyl and aryl transferase (GSTA2), GSTA2 (gene 2939)
The experiment in a line: CLD_GSTA2_48hr: CellzDirect (CLD) Gene Expression Assay for alkyl and aryl transferase (GSTA2) at 48 hours (AID 2283708).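 Also: active means mRNA induction above DMSO vehicle baseline.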 Summed up: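 GSTA2 mRNA quantified by qNPA chemiluminescence in human primary hepatocyte lysates after 48 h of daily fresh chemical dosing. Increases fitted against 0.2% DMSO vehicle baseline; cytotoxicity from morphology annotated yes/no.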

Test [13] can be described thus: Tanguay_ZF_120hpf_ActivityScore_legacy: (Legacy) Oregon State University Tanguay Lab 120 Hour Post-fertilization zebrafish Assay Score for Activity (AID 2283742). Summed up: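 Dechorionated 5D embryos, one per well, static exposure 6–120 hpf, 28C, sealed and dark; final DMSO 0.64% (vol/vol). Brightfield binary scoring of mortality plus 18 endpoints; gain-of-signal fit versus DMSO baseline.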

Read-out in test [14]: sulfotransferase (SULT2A), SULT2A1 (gene 6822)
The experiment in a line: CLD_SULT2A_24hr: CellzDirect (CLD) Gene Expression Assay for sulfotransferase (SULT2A) at 24 hours (AID 2283694). Summed up: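 mRNA is measured by qNPA: probe hybridisation, S1 nuclease digestion, chemiluminescence, in lysates from human primary hepatocytes harvested 24 h after daily dosing. Vehicle was 0.2% DMSO. Phase-contrast microscopy flagged cytotoxicity (yes/no).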

Read-out in test [15]: xenobiotic metabolism (CYP1A1), CYP1A1 (gene 1543)
As to the kind of experiment: CLD_CYP1A1_48hr: CellzDirect (CLD) Gene Expression Assay for xenobiotic metabolism (CYP1A1) at 48 hours (AID 2283705). Put shortly: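 CYP1A1 transcript measured by quantitative nuclease protection (chemiluminescent) 48 h after two daily treatments of human hepatocyte cultures, versus 0.2% DMSO. Morphology-based cytotoxicity flags accompany data; two donor preparations used.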

Read-out in test [16]: ABC Transporter (ABCB1), ABCB1 (gene 5243)
As to the kind of experiment: CLD_ABCB1_48hr: CellzDirect (CLD) Gene Expression Assay for ABC Transporter (ABCB1) at 48 hours (AID 2283695). Put shortly: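 ABCB1 mRNA was measured by quantitative nuclease protection assay (chemiluminescence) 48 h after dosing. Human hepatocyte cultures from two separate donors received fresh dosing solutions daily for two days, with 0.2% DMSO as vehicle. Positive-direction fit against DMSO.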

Test [17] is described as follows: STM_H9_OrnithineISnorm_perc: Stemina devTOX quickPredict H9 human embryonic stem cell (hESC)-based Assay for Ornithine (ORN) Metabolite Biomarker, Normalized (AID 2283712; active = hit-call score of the fitted dose curve at least 0.9, where 1 is the maximum; inactive = score below 0.9;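 also: ornithine released into spent medium during last day measured by mass spectrometry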). Put shortly: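 Ornithine secreted by H9 hESCs after 72h compound treatment (daily media/compound renewal) was quantified in final-day media by UPLC-HRMS. Values are isotope-standard-normalized, expressed relative to 0.1% DMSO, fitted in positive direction.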

Test [18] in a line: STM_H9_OrnCyssISnorm_ratio: Stemina devTOX quickPredict H9 human embryonic stem cell (hESC)-based Assay for Ornithine (ORN):Cystine (CYSS) Ratio (AID 2283714). Put shortly: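 UPLC-HRMS of spent media: ORN/CYSS ratio of internal-standard-normalized percentages, DMSO (0.1%) baseline. Pluripotent H9 hESCs, 72h exposure, daily re-dosing with fresh media; last 24h media collected.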

Sequence of Broad substrate specificity ATP-binding cassette transporter ABCG2 (Homo sapiens) (Q9UNQ0 whole entry, looked up): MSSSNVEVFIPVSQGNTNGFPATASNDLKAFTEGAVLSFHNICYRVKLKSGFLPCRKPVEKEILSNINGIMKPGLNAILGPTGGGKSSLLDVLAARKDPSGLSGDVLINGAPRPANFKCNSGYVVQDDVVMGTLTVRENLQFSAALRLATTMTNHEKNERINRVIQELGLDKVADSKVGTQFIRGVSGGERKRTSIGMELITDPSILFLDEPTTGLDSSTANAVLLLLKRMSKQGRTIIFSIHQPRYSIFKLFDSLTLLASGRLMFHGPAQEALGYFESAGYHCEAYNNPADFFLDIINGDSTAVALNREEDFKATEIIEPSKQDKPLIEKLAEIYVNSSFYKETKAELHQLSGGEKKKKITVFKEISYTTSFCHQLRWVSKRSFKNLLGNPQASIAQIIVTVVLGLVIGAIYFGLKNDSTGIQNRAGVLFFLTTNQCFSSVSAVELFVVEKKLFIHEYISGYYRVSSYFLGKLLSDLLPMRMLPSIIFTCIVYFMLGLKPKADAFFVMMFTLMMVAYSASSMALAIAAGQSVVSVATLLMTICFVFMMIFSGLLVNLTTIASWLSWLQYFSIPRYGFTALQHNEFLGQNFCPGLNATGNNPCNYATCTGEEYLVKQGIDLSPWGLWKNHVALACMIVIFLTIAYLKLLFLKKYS
Sequence of Cytochrome P450 3A4 (Homo sapiens) (P08684 whole entry, looked up): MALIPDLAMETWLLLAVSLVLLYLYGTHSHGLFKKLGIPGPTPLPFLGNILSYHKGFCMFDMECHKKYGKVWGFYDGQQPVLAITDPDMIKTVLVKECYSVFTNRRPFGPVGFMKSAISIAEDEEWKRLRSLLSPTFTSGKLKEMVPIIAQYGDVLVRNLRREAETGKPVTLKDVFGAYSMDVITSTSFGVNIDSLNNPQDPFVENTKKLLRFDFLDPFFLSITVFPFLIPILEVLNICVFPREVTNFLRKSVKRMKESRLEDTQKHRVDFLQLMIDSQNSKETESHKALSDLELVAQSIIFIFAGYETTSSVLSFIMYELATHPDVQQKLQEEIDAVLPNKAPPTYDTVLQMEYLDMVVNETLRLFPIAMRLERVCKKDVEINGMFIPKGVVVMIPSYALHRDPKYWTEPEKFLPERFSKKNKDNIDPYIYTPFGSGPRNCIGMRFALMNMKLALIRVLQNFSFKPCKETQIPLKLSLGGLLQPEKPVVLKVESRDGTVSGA

A word on the AC50: it is the concentration at which the activity in the assay is half-maximal. With `CCOC(=O)C(C)OC(=O)c1cc(Oc2ccc(C(F)(F)F)cc2Cl)ccc1[N+](=O)[O-]` (stereo unspecified), the AC50 is 2.46 µM (active) in [1]; 5.01 µM (active) in [2]; 20 µM (active) in [3]; 20 µM (active) in test [4]; 7 µM (active) in [5]; 4.61 µM (active) in test [6]. Further, the AC50 in [7] is 0.241 µM (active). Moreover, the molecule was called inactive in [8].
With `CNC(=O)N(C)c1nnc(C(C)(C)C)s1`, the molecule was called inactive in [1], in test [9], in test [10], in test [11], in [12] and in test [5]. The result in [7] and in [13] was inactive.
In the case of `CCN(CC)c1nc(C)cc(OP(=S)(OC)OC)n1`, the molecule was classed as inactive in [1], in [5], in [6] and in test [8]. Also, the AC50 is 3.58 µM (active) in test [2] and 0.684 µM (active) in [3].
Take `CC1(C)C(C(=O)OC(C#N)c2cccc(Oc3ccccc3)c2)C1(C)C` (stereo unspecified): the call in test [14], in test [4], in test [10], in test [15], in test [12] and in [6] was inactive. Besides, in test [7], the molecule was called inactive. For the same molecule, the AC50 in test [1] was 5.68 µM (active); in test [2], 20 µM (active); in test [3], 4.06 µM (active); in [5], 5.67 µM (active).
As for `COCC(=O)N(c1c(C)cccc1C)C(C)C(=O)OC` (stereo unspecified), the result in test [1], in [4], in test [5], in test [7] and in test [8] was inactive. In addition, the results for the AC50 in test [3] and in test [6] were 3.08 µM (active) and 20 µM (active), respectively.
For `CCOc1cc(C(C)(C)C)ccc1C1COC(c2c(F)cccc2F)=N1` (stereo unspecified), the molecule was classed as inactive in test [14], in test [10], in test [11], in test [5] and in [8]. Besides, the AC50 in test [2] was 1.9 µM (active); in test [4], 20 µM (active); in test [6], 7.73 µM (active).
Take `Nc1c(Cl)c(Cl)nc(C(=O)O)c1Cl`: the result in test [1], in test [2], in test [9], in [15], in [11] and in [5] was inactive.
In the case of `COC(=O)c1c(C(F)F)nc(C(F)(F)F)c(C2=NCCS2)c1CC(C)C`, the molecule was called inactive in test [16], in test [1], in test [10] and in test [5]. Moreover, the AC50 in [2] was 1.9 µM (active); in [12], 20 µM (active); in test [6] it was 1.7 µM (active); in test [8] it was 38.8 µM (active).
With `O=C(Nc1ccccc1-c1ccc(Cl)cc1)c1cccnc1Cl`, the result in [1], in test [9], in test [12], in test [5], in test [6] and in test [8] was inactive. Also, the AC50 in [4] was 4.95 µM (active); in test [17] it was 50 µM (active); in test [18] it was 72.1 µM (active).
